From PubChem
Insulin prom up: MIN6 insulin promoter up-regulation | 190,000 compounds, 0.3% hits | AID 1625 | MIN6 insulin promoter-GFP reporter, high-content imaging; active compounds read high | z-score at 5 µM;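 active means z-score above 3 at 5 µM with at least 500 cells counted in the well; inconclusive means wells under 500 cells, flagged as cytotoxic or low count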
PTEN del growth: growth suppressors of cells with PTEN tumor suppressor deletion. HCT116 PTEN-null viability, CellTiter-Glo, 60 h; active compounds read low. viability, % at 10 µM. 140,000 compounds, 1.2% hits;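 active means viability at or below a set limit, 4 SD under the median of all tested compounds, cut at about 3.7% in these data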;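 further: PTEN knockout HCT116 line with beta catenin targeted HCT116 as companion control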
bCat KO growth: beta-catenin-lacking colon tumor cell growth suppression; HCT116 beta-catenin knockout viability, CellTiter-Glo, 60 h; active compounds read low; viability, % at 10 µM; 140,000 compounds, 1.5% hits; AID 818;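 active means viability at or under a set limit, the compound median less 4 SD, cut at about 6% in these data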;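 further: 0% = Hyamine 1622 control at 20 µM and 100% = untreated cell control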
Insulin prom inh: TRM-6 insulin promoter activity inhibition; TRM-6 cells (human fetal islet line), insulin promoter-eGFP reporter, imaging; reporter expression induced with tamoxifen; inhibition, % at 2 µM; 130,000 compounds, 0.9% hits;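 active means inhibition above the mean plus 3 SD, with well images judged a real hit on visual review, cut at about 60% in these data, passing the limit was not always enough; inconclusive means inhibition over the cutoff but images rejected on review; inactive means inhibition not above the cutoff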
Autophagy mod: modulators of autophagy | MEF GFP-LC3 puncta imaging; test concentration mostly 10 µM | calls only at 10 µM (by protocol) | 190,000 compounds, 0.98% hits | AID 463193;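 active means percentage of spot-positive cells more than 3 SD above its plate mean, without a fluorescence outlier flag or 80% toxicity; inconclusive means no clear call, values can overlap the other calls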;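 further: spot-positive cell cutoff set from DMSO-treated cells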
Lmaj promast: reduces viability of Leishmania major promastigotes | resazurin fluorescence viability | inhibition, % at 10 µM | 200,000 compounds, 9% hits | AID 1063; in the data active means inhibition above about 50%;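 further: promastigotes grown with compound for 44 hours at 28 °C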
Active calls of the source: *; i = inactive; ? = inconclusive; . = no result given; + = active, no number. Most compounds without a hit are left out; they make up all but 9.6% or so of the library.

SMILES	Insulin prom up	PTEN del growth	bCat KO growth	Insulin prom inh	Autophagy mod	Lmaj promast
Cc1cc2c(cc(C(=O)OCC(=O)NCc3cccs3)n2C(C)C)o1	-1.78	18.2	12.0	-75.0	+	-3.8
O=C(COC(=O)CNS(=O)(=O)c1ccc2ccccc2c1)Nc1ccc2c(c1)OCO2	0.13	92.8	95.3	.	i	-8.6
COc1ccc2cc(C(=O)N/N=C/c3sc4ccccc4c3O)ccc2c1	.	4.3	3.1*	-60.0	i	-14.6
CCOc1ccc(C(=O)Nc2sc3c(c2C(=O)OC)CC(C)(C)NC3(C)C)cc1	-0.25	.	.	.	i	93.9*
CC/C(=N\NC(=O)CSCc1ccccc1Cl)c1ccc2c(c1)OCCO2	-0.07	88.4	98.4	.	i	-6.0
NCC(O)(c1ccc(Cl)cc1)c1ccc(Cl)cc1	-1.1	.	.	.	+	94.4*
CCN1C(=O)C(O)(CC(=O)/C=C/C=C/c2ccccc2)c2ccccc21 (stereo unspecified)	0.07	72.0	71.7	.	i	74.9*
CC(C)(C)OC(=O)C(Cc1ccc(OC(C)(C)C)cc1)NC(=O)CNC(=O)CNC(=O)OCc1ccccc1 (stereo unspecified)	-0.56	76.5	74.0	-26.7	i	32.4
CC1C(C)C(O)(c2ccccc2)CCN1C (stereo unspecified)	0.08	92.0	97.2	-16.1	i	69.3*
COc1cccc(NC(=O)Nc2ccc3nsnc3c2)c1	-0.3	91.0	98.0	.	i	98.5*
CCCn1c(NCc2ccccc2NS(=O)(=O)c2ccc(C)cc2)nc2ccccc21	-0.11	44.4	69.4	-10.8	i	95.7*
Cc1ccc(C)c(NS(=O)(=O)c2cc(C(=O)N3CCc4ccccc4C3)ccc2Cl)c1	-1.31	79.4	88.6	.	i	98.3*
CC(C)Oc1cccc(C(=O)Nc2ccc(CN3CCOCC3)cc2)c1	-0.44	85.3	76.2	61.9	i	79.3*
Cc1ccc(C(=O)N2CCN(c3ccc([N+](=O)[O-])c(N4CCOCC4)c3)CC2)cc1	-1.12	92.6	80.6	.	i	7.8
COc1ccc(NC(=S)N(CCCN2CCCCCC2)Cc2cccs2)cc1	0.28	.	.	-6.7	i	97.1*
CCCCCNC(=O)CN(c1ccc2c(c1)OCO2)S(C)(=O)=O	-0.94	93.1	82.3	7.9	i	-3.4
O=C(NNS(=O)(=O)c1ccc2ccccc2c1)C1CCN(Cc2ccccc2)CC1	.	91.4	82.9	25.0	i	42.2
CCOc1ccccc1NC(=S)NCC1CCCO1 (stereo unspecified)	0.61	89.5	93.2	-8.0	i	50.9*
O=C(NCC(c1cccnc1)N1CCOCC1)c1cccc(Cl)c1 (stereo unspecified)	-0.64	102.4	98.8	-12.5	i	32.2
CN(C)/C=N/C(=S)Nc1ccc(Cl)c(Cl)c1	0.72	.	.	.	i	-3.6
Cc1ccc(OC/C(=N\O)C(C)(C)C)c([N+](=O)[O-])c1	-0.52	.	.	27.3	i	2.3
O=S(=O)(Nc1ccc(-n2cccc2)cc1)c1ccc(Cl)c(Cl)c1	0.25	.	.	.	.	.
O=C1C=C(Nc2ccc(Cl)cc2)CC(c2ccc(Cl)cc2)C1 (stereo unspecified)	.	43.8	60.1	.	i	56.0*
CCOc1cc(/C=N/NS(=O)(=O)c2ccccc2)ccc1OS(=O)(=O)c1ccc(C)cc1	-0.18	100.1	107.5	-25.4	i	12.7
CCOC(=O)c1c(C)[nH]c(C)c1C(=O)CSc1nc2ccccc2n1CCC#N	-0.37	87.5	84.7	16.7	i	1.0
SMILES	Insulin prom up	PTEN del growth	bCat KO growth	Insulin prom inh	Autophagy mod	Lmaj promast
CCOc1ccc(NC(=S)N2CCN(C/C=C/c3ccccc3)CC2)cc1	-0.95	.	.	.	i	89.5*
Cc1cc(C)nc(NC(=NCCc2c[nH]c3ccccc23)NC(=O)Nc2cccc([N+](=O)[O-])c2)n1	.	30.9	40.1	20.0	i	4.4
CCc1nnc(NS(=O)(=O)c2ccc(N/C=C(\C=O)c3nc4cc(Cl)ccc4o3)cc2)s1	0.16	.	.	.	i	-6.7
O=C1C2CCCN2C(c2ccc(F)cc2)N1c1cccc(Cl)c1 (stereo unspecified)	-0.08	101.7	95.5	.	i	-6.0
COc1ccccc1C(O)(c1ccccc1)C(CN1CCOCC1)c1ccccc1 (stereo unspecified)	-2.77	.	.	0.0	i	38.8
Cc1cccc(C)c1-n1c(C)nn(Cc2ccc([N+](=O)[O-])cc2)c1=O	1.51	.	.	30.0	i	3.7
Cc1ccc2c(c1)C(=NC1CCCCC1)c1cc3ccccc3nc1-2	0.11	51.2	54.7	90.6*	i	5.8
CCN(CC)S(=O)(=O)c1cc(NC(=O)c2cc(-c3ccccn3)nc3ccccc23)ccc1C	-0.82	.	.	.	i	53.1*
CC1(C)Cc2c(sc3c2C2=NCCN2C=N3)CO1	0.26	.	.	46.4	i	0.9
CCOc1ccc(/C=N/NC(=O)CNC(=O)c2ccc(S(=O)(=O)N3CCOCC3)cc2)cc1	-0.47	.	.	.	i	7.0
COc1cc(NC(=O)CN2C(=O)C(c3ccccc3)=NC2(C)C)cc(OC)c1	0.87	.	.	.	i	-6.2
O=C(Nc1nc(-c2ccccc2)c(-c2ccccc2)s1)c1ccc(S(=O)(=O)N2CCCCC2)cc1	-0.65	72.5	74.5	27.3	i	98.6*
Cc1cc(C)c(C(N)=O)c(Nc2ccc3c(c2)OCCO3)n1	0.38	104.5	93.4	-31.2	i	1.6
CN(C)/N=C/C=C1\CC/C(=C\c2ccc(Br)cc2)C1=O	-1.15	86.7	84.7	4.1	i	76.6*
CCn1c(NCc2ccccc2NS(=O)(=O)c2ccc(C)cc2)nc2ccccc21	0.2	63.8	72.1	11.5	i	71.8*
COC(=O)[C@@]1(Cc2ccc(OC)cc2)[C@H]2c3cc(C(=O)N(C)C)n(CCSCCO)c3C[C@H]2CN1C(=O)c1ccccc1	0.6	97.9	98.1	35.0	i	64.7*
CCc1cc(C(=O)c2ccc(C)cc2)c(NC(=O)CCl)s1	-0.28	49.3	51.7	3.3	i	88.3*
OCCN1CCN(Cc2cccc(Oc3ccc(Cl)cc3)c2)CC1	-1.85	66.8	50.2	-25.0	i	98.6*
CCCN1CCN(C(=O)CCCn2c(C)c3cnn(-c4ccccc4)c(=O)c3c2C)CC1	0.61	83.4	92.2	.	i	85.0*
O=C(Nc1ccc(Cl)cc1)NC1CCCCC1Cc1ccco1 (stereo unspecified)	-0.36	53.4	60.7	-30.2	i	4.5
O=C(c1ccc2c(c1)OCO2)N1CCCC1	8.93*	110.7	105.4	-36.1	i	-7.7
COc1cccc(C2NC(=O)c3ccccc3O2)c1OCc1ccccc1F (stereo unspecified)	.	.	.	-26.7	i	83.5*
NC(=O)CCn1nc(-c2ccc(Cl)cc2)c2ccccc2c1=O	0.06	94.9	85.8	15.0	i	3.1
O=C(c1ccc(COc2ccccc2[N+](=O)[O-])o1)N1CCCCC1	-1.06	89.2	98.4	.	i	10.5
COc1ccc(COc2cc(-c3cccc(OC)c3)nc3ccc(NC(=O)c4ccc(OC)cc4)cc23)cc1	-1.59	16.0	16.9	-40.0	i	96.8*
Cc1cc(C)nc(-n2nc(C)c(Sc3ccc(F)cc3)c2N)n1	-0.28	54.3	53.5	-250.0	i	97.0*
C=C(C)COc1ccc(-c2ncncc2Oc2ccc(OC)cc2)c(O)c1	0.73	86.7	84.8	7.1	i	65.6*
Nc1c(C(=O)NCc2ccc3c(c2)OCO3)c2nc3ccccc3nc2n1CCCN1CCOCC1	-1.34	1.4*	1.4*	.	i	62.9*
COCCCn1c(-c2ccco2)nc2ccccc2c1=O	0.79	87.8	92.2	.	i	-0.7
